This passage reports AC50 and outcome results from PubChem BioAssay (EPA / NIEHS).

Records with an inconclusive call do not appear. Active and inactive are the calls of the source. Rule for the calls, unless noted: active = hit-call score of the fitted dose curve at least 0.9, where 1 is the maximum; inactive = score below 0.9.

The term AC50 denotes the concentration at which the activity in the assay is half-maximal.

Test [1] is described as follows: CCTE_Shafer_MEA_acute_spike_number: CCTE's Neural Acute Assay for Total Number of Spikes, Shafer Lab (AID 2284008).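 For AC50: curve fitted for decrease in spike count so AC50 reflects inhibitors.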 In outline: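 Primary rat cortical neurons on 16-electrode MEA wells; on DIV 13 or 15, 40-min baseline then 40-min recording with compound (0.03-40 uM) at 37 C. Spikes detected at 8x rms noise; percent change versus baseline, DMSO as negative control.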

Test [2] can be described thus: CCTE_Shafer_MEA_acute_firing_rate_mean: CCTE's Neural Acute Assay for Mean Firing Rate, Shafer Lab (AID 2284009).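 Note: analyzed for loss of signal so actives lower firing rate relative to DMSO.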 Summed up: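 Percent change in well-mean firing rate was derived from extracellular spikes detected at 8x rms noise (300-5000 Hz band-pass) before and after a 40-min compound exposure. Cultures were primary rat cortical neurons, tested at 0.03-40 uM.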

Test [3] in a line: CCTE_Shafer_MEA_acute_burst_number: CCTE's Neural Acute Assay for Single-Electrode Bursts, Shafer Lab (AID 2284013). Summed up: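 Spontaneous network activity of primary rat cortical neurons was recorded extracellularly on microelectrode arrays at 37 C, with 40-min periods before and during exposure to 0.03-40 uM compound on DIV 13 or 15.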
A short description of test [4]: CCTE_Shafer_MEA_acute_per_burst_spike_number_mean: CCTE's Neural Acute Assay for Average Number of Spikes Per Burst, Shafer Lab (AID 2284015).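 Note: hits are decreases in mean spikes per burst versus baseline.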 Summed up: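 We recorded spontaneous network firing of rat cortical neurons for 40 min before and 40 min during exposure to compound at 0.03-40 uM, at 37 C. Spikes were detected adaptively at 8x rms noise, and the change in average spikes per burst was fitted against DMSO.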

The nature of test [5]: CCTE_Shafer_MEA_acute_interburst_interval_mean: CCTE's Neural Acute Assay for Mean Interburst Interval, Shafer Lab (AID 2284016).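 Note: percent change of mean interburst interval versus each well's own pre-dose baseline; curves fitted for decrease in interburst interval relative to DMSO.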 In outline:
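MEA recording of spontaneous network bursting in primary rat cortical cultures; mean interburst interval was compared before and after a 40-min compound exposure (0.03-40 uM) and expressed as percent change, relative to DMSO.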

Test [6] in a line: CCTE_Shafer_MEA_acute_burst_percentage_mean: CCTE's Neural Acute Assay for Percentage of Spikes in a Burst, Shafer Lab (AID 2284017).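 For AC50: curve fitted for loss of signal so potency reflects decreased burst percentage.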 In outline: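 Compounds were tested at 0.03-40 uM on primary rat cortical neuron networks grown over microelectrodes, with at least three wells per compound. Spontaneous firing was recorded for 40 min before and 40 min after dosing, and the change in burst percentage was computed per well.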

Test [7] in a line: CCTE_Shafer_MEA_acute_burst_percentage_std: CCTE's Neural Acute Assay for Standard Deviation of Burst Percentage, Shafer Lab (AID 2284018).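 Note: fitted in the negative direction so actives lower burst percentage SD.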 Summed up: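 Value is percent change from baseline in the across-electrode SD of spikes-in-bursts percentage, wells with >/= 10 active electrodes. Acute 40-min exposure to 0.03-40 uM on DIV 13 or 15 rat cortical cultures, recorded at 37 C after 40-min baseline.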

In test [8] the target is human Peroxisome Proliferator-activated Receptor alpha (PPARa), PPARA (gene 5465) (UniProt Q07869). Nature of the test: NVS_NR_hPPARa: NovaScreen (NVS) Nuclear Receptor Binding Assay for human Peroxisome Proliferator-activated Receptor alpha (PPARa) (AID 2283359; active = hit-call score of the fitted dose curve at least 0.9, where 1 is the maximum;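 note: activity means loss of TR-FRET signal versus DMSO baseline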). Summed up:
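Chemicals were first screened in duplicate at 25 uM, and active ones were retested across concentration series. Binding was monitored by TR-FRET one hour after dosing, with decreased signal against DMSO counted as activity.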

Test [9] concerns SERPINA7 (gene 6906). The test can be described thus: CCTE_GLTED_hTBG: CCTE's human Thyroxine-binding Globulin (TBG) Inhibition Assay, Great Lakes Toxicology and Ecology Division (GLTED) Lab (AID 2284343; active = hit-call score of the fitted dose curve at least 0.9, where 1 is the maximum;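 note: active chemicals lower fluorescence versus DMSO baseline by displacing probe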). In outline: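 Human TBG incubated 2 h with test chemical; displacement of ANSA probe read by fluorescence, 380 nm excitation/475 nm emission. Loss of signal relative to DMSO.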

In test [10] the test system is TTR (gene 7276). Nature of the test: CCTE_GLTED_hTTR_0.125uM: CCTE's human Transthyretin (hTTR) Inhibition Assay, with 0.125uM TTR, Great Lakes Toxicology and Ecology Division (GLTED) Lab (AID 2284431).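 Note: hits lower the fluorescence signal relative to DMSO baseline.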 In outline: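 Cell-free displacement of the fluorescent probe ANSA from human TTR (0.125uM) after 2 h incubation with test chemical. Fluorescence read at 380 nm excitation/475 nm emission; loss of signal fitted relative to DMSO baseline.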

The target in test [11] is Bile acid receptor (Homo sapiens) (UniProt Q96RI1). Nature of the test: OT_FXR_FXRSRC1_1440: Odyssey Thera (OT) 24-hour HEK293T Protein-Complementation Assay for Farnesoid X receptor/SRC-1 Co-activator (AID 2283384; active = hit-call score of the fitted dose curve at least 0.9, where 1 is the maximum). In outline:
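HEK293T cells, 24 h after chemical dosing. FXR–SRC-1 coactivator interaction read as fluorescence from protein-fragment complementation of a split reporter. Gain of signal fitted against DMSO baseline.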

Test [12] deals with Thyroperoxidase (TPO), gene 54314. Nature of the test: CCTE_Simmons_AUR_rTPO: CCTE's Amplex UltraRed Assay for Thyroperoxidase (TPO) Inhibition, Simmons Lab (AID 2283662; active = hit-call score of the fitted dose curve at least 0.9, where 1 is the maximum;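 note: potency for loss of signal meaning inhibition of peroxidase activity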). In outline: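 Endpoint is decreased Amplex UltraRed fluorescence after a 30-min, 37C reaction of rat thyroid microsomes with 300 uM H2O2. Eight test concentrations (5 nM–87.5 uM final) in 0.5% DMSO, three biological replicates each.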

Test [13] in a line: CCTE_Simmons_CellTiterGLO_HEK293T: Viability Assessment in CCTE's Assays for Thyroperoxidase (TPO) Inhibition, Simmons Lab (AID 2283665; active = hit-call score of the fitted dose curve at least 0.9, where 1 is the maximum). In outline: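 HEK293T cells in DMEM with 1% FBS, dosed 24 h at 37C with 8 concentrations, 5 nM–87.5 uM final, 0.5% DMSO. ATP measured by CellTiter Glo luminescence; loss of signal vs DMSO, three biological replicates.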
(In ATP-based viability assays light output follows the ATP content of the culture.)

For test [14], the target named is Luciferin 4-monooxygenase (Photinus pyralis) (UniProt P08659). Nature of the test: CCTE_Simmons_QuantiLum_inhib_2: CCTE's Firefly Luciferase Inhibition Assay, Simmons Lab (AID 2283767; active = hit-call score of the fitted dose curve at least 0.9, where 1 is the maximum). Summed up: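 Cell-free recombinant firefly luciferase (5 ng/well) in 200mM potassium phosphate with 1 mg/ml BSA, 30 min at 37C with 8 concentrations from 5 nM to 87.5 uM [final], 0.5% DMSO. Luminescence read after D-luciferin (150uM)/dATP (147uM) reagent injection, pH 7.8; triplicates.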
Chain of Luciferin 4-monooxygenase (Photinus pyralis) (P08659 whole entry, looked up): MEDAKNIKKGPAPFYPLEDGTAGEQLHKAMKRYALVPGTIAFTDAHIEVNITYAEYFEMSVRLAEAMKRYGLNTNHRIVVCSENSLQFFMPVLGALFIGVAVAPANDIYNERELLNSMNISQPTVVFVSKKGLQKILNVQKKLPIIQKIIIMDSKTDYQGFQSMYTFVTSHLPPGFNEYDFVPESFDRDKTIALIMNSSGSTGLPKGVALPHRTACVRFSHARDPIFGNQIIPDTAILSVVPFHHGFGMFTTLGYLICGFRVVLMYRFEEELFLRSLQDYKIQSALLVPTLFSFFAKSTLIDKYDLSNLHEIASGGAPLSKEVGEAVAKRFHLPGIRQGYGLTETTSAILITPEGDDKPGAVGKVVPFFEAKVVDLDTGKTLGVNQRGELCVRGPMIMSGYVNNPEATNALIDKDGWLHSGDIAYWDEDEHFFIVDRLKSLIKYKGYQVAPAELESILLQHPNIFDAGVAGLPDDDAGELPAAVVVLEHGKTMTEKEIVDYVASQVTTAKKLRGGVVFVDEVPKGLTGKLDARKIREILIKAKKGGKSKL

Test [15] is described as follows: CCTE_Padilla_ZF_Score.General: CCTE's 144 Hour Post-fertilization zebrafish Assay Score for General Malformation, Padilla Lab (AID 2284411). Summed up:
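Wild-type zebrafish embryos were plated singly at 6-8 hpf in 10% Hanks' and exposed in sealed wells at 26C until rinsed on 5 dpf. At 6 dpf two blinded assessors scored mortality, hatching and malformations by stereomicroscopy; gain-of-signal versus DMSO.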

Test [16] addresses rat Thyrotropin Releasing Hormone Receptor (TRH), Trhr (gene 25570) (UniProt Q01717). Nature of the test: NVS_GPCR_rTRH: NovaScreen (NVS) G Protein-Coupled Receptor Assay for rat Thyrotropin Releasing Hormone Receptor (TRH) (AID 2283329; active = hit-call score of the fitted dose curve at least 0.9, where 1 is the maximum;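 note: hit means lower bound tracer signal versus DMSO baseline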). Summed up: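 Test compounds are screened at 25 uM in duplicate against radioligand binding in rat forebrain membranes, with active pairs followed up over a concentration range. Detection uses filter-based radiodetection after a 4 h exposure.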

For test [17], the target named is Bile acid receptor (Homo sapiens) (UniProt Q96RI1). Nature of the test: OT_FXR_FXRSRC1_0480: Odyssey Thera (OT) 8-hour HEK293T Protein-Complementation Assay for Farnesoid X receptor/SRC-1 Co-activator (AID 2283383; active = hit-call score of the fitted dose curve at least 0.9, where 1 is the maximum). Summed up: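 HEK293T protein-fragment complementation assay: FXR and SRC-1 coactivator are fused to reporter fragments, and their interaction restores a fluorescent reporter. Readout was taken 8 h after dosing, with gain of signal fit relative to DMSO.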
Chain of Bile acid receptor (Homo sapiens) (Q96RI1 whole entry, looked up, the tested form may be a part): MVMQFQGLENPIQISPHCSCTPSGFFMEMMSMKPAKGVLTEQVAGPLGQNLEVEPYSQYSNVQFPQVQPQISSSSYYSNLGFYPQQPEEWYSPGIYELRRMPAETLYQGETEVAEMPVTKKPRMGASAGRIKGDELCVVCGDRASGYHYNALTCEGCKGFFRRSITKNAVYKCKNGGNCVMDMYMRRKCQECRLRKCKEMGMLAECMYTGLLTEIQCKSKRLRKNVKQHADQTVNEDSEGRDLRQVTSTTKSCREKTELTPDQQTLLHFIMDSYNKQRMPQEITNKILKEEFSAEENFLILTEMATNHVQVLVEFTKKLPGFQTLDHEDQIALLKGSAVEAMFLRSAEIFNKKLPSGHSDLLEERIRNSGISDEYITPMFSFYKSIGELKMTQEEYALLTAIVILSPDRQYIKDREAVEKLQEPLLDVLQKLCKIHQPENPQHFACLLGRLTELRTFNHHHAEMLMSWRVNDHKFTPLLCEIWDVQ

For test [18] the target is unchanged. Nature of the test: ATG_IR1_CIS: Attagene CIS-FACTORIAL HepG2 Assay for human Nuclear Receptor Subfamily 1 Group H Member 4 (NR1H4), IR1 submotif (AID 2282946). Particulars: IR1 reporter transcription, actives raise or lower the signal. Summed up: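 Cells (human HepG2) carry transiently transfected cis-promoter reporter transcription units. Compounds are incubated 24 h, total RNA is reverse-transcribed and amplified, and labelled fragments are resolved by capillary electrophoresis. Curves use DMSO as baseline.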

Test [19] concerns the target human Norepinephrine Transporter (NET), SLC6A2 (gene 6530) (UniProt P23975). The test can be described thus: NVS_TR_hNET: NovaScreen (NVS) Transporter Assay for human Norepinephrine Transporter (NET) (AID 2283377; active = hit-call score of the fitted dose curve at least 0.9, where 1 is the maximum;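 note: cell-free membrane protein extracted from CHO cells expressing human NET; displacement of radioligand from human NET seen as loss of scintillation signal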). In outline:
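Scintillation counts of filter-retained radioligand served as the readout, taken 1 h post-dosing in a cell-free CHO-derived system. Test chemicals ran first at 25 uM in duplicate; confirmed hits were retested across concentrations.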

Test [20] addresses human RAR-related Orphan Receptor gamma (RORg), RORC (gene 6097) (UniProt P51449). The test can be described thus: ATG_RORg_TRANS: Attagene TRANS-FACTORIAL HepG2 Assay for human RAR-related Orphan Receptor gamma (RORg) (AID 2283011; active = hit-call score of the fitted dose curve at least 0.9, where 1 is the maximum). Summed up:
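Readout: reporter transcript induction (RT-PCR, fluorescent primer extension, capillary electrophoresis) after 24 h compound exposure of transiently transfected HepG2 cells carrying a RORg-Gal4 chimera and GAL4-UAS reporters; DMSO served as baseline, with increasing signal fitted.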

Chain of human Peroxisome Proliferator-activated Receptor alpha (PPARa), PPARA (gene 5465) (Q07869 whole entry, looked up): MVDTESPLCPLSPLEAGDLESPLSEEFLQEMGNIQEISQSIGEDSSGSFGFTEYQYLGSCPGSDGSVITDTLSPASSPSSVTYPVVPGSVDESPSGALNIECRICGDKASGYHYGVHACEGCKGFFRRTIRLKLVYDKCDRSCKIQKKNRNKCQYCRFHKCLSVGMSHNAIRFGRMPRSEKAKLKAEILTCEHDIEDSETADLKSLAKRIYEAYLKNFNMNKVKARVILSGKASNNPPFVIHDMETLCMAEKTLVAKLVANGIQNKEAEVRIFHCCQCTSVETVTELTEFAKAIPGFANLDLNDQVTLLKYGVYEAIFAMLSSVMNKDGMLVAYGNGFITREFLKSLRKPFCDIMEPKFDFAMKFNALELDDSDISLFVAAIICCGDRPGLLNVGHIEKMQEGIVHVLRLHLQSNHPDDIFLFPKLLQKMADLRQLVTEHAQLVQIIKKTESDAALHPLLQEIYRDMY
Chain of human Norepinephrine Transporter (NET), SLC6A2 (gene 6530) (P23975 whole entry, looked up): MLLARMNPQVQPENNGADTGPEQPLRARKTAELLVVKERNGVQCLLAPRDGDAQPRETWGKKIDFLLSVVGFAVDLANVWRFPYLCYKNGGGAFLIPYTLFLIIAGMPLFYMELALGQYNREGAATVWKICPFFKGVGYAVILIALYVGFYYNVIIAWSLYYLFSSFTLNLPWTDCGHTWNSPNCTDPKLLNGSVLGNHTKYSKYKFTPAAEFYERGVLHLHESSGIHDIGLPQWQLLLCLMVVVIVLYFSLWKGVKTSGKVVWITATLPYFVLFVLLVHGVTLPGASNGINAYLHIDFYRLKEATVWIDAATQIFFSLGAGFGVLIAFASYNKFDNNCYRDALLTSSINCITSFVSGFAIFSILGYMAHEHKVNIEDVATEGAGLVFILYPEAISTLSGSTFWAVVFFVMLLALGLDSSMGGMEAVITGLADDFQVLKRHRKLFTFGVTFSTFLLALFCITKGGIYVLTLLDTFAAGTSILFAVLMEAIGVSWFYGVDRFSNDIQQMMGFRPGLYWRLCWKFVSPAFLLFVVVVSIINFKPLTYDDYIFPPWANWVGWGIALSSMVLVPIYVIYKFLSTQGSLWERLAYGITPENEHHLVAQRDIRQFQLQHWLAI
Chain of rat Thyrotropin Releasing Hormone Receptor (TRH), Trhr (gene 25570) (Q01717 whole entry, looked up): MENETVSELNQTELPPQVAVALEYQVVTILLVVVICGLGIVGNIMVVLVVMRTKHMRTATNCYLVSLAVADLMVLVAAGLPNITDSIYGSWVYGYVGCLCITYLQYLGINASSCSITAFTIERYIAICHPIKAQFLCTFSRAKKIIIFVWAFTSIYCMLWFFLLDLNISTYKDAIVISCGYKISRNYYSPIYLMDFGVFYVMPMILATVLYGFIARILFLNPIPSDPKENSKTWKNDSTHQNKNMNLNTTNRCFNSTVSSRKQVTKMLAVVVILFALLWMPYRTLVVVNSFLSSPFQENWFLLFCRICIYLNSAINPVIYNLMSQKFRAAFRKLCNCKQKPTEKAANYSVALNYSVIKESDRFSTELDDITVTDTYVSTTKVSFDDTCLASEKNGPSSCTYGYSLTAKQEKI
Chain of human RAR-related Orphan Receptor gamma (RORg), RORC (gene 6097) (P51449 whole entry, looked up, the tested form may be a part): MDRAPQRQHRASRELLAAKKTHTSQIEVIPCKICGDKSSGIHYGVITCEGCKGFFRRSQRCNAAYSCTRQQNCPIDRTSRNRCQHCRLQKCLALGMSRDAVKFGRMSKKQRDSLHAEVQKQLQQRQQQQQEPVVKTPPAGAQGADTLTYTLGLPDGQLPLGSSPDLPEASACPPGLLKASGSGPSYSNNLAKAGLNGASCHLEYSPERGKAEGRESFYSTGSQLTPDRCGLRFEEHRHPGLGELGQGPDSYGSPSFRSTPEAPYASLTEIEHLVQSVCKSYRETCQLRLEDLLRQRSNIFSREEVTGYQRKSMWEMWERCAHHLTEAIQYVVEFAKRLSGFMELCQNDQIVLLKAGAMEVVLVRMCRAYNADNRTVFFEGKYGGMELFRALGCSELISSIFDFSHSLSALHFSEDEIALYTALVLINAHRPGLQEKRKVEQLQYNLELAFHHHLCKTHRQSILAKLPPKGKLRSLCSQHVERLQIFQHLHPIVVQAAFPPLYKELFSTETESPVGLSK

For `CC[N+](CC)(CC(=O)Nc1c(C)cccc1C)Cc1ccccc1` (tested in a mixture with another compound), the AC50 was 0.256 µM (active) in test [1], 0.694 µM (active) in test [2] and 2.13 µM (active) in test [6]. Further, the outcome in test [3], in test [4], in test [5] and in test [7] was inactive.

Take `CC1=NN(c2cc(Cl)c(S(=O)(=O)O)cc2Cl)C(=O)C1N=Nc1ccc(S(=O)(=O)O)cc1` (centres undefined): the outcome in test [8] was inactive. Besides, the AC50 in test [9] is 39.4 µM (active); in test [10], 18.8 µM (active).

With `Sc1nc2ccccc2s1`, the call in [8], in [11], in [13] and in test [14] was inactive. Further, the AC50 was 1.42 µM (active) in test [12], 50 µM (active) in test [9], 5.5 µM (active) in [15] and 9.1 µM (active) in test [10].

For `COC(=O)[C@]1(C)CCC[C@@]2(C)[C@H]1CC=C1C=C(C(C)C)CC[C@@H]12`, in [16], the call was inactive. In addition, the half-maximal activity concentration (AC50) in test [17] was 12.7 µM (active); in test [11] it was 12.8 µM (active).

In the case of `CC(C)CC(=O)CC(C)CC(C)C` (centres undefined), the call in test [18] and in test [15] was inactive.

Take `CN(C)Cc1cc(C(C)(C)C)c(O)c(C(C)(C)C)c1`: the AC50 in test [1] is 2.98 µM (active); in [2], 2.98 µM (active); in test [6], 24.1 µM (active); in test [7], 15 µM (active). The molecule was classed as inactive in [3], in [4] and in [5].

As to `CCCCC(CC)COC(=O)CS` (centres undefined), the result in [8], in [13] and in test [14] was inactive. Also, the AC50 in [12] was 25.6 µM (active).

`O=C(c1ccccc1)c1ccccc1O`: the AC50 in [9] was 17.9 µM (active); in [10], 1.05 µM (active).

As for `CCCCCCCCCCCCCCCCCC[N+](C)(C)C`, the AC50 in [19] is 2.93 µM (active). In addition, the result in test [15] was inactive.

In the case of `Nc1ccc(S(=O)(=O)Nc2cnc3ccccc3n2)cc1`, in test [12], the half-maximal activity concentration (AC50) was 0.715 µM (active). Further, the molecule was called inactive in [14].

Turning to `O=C(CC(C(=O)OC1CCCCC1)S(=O)(=O)O)OC1CCCCC1` (centres undefined), the call in test [18] and in test [11] was inactive.

With `NC(N)=Nc1nc(CSCCC(N)=NS(N)(=O)=O)cs1`, the molecule was classed as inactive in [18], in [1], in [2], in [3], in test [4] and in test [5]. Moreover, the result in [6] and in [7] was inactive.

`C=CN1CCCCCC1=O`: the call in test [20] was inactive.

Turning to `c1ccc(CNc2ncnc3nc[nH]c23)cc1`, the outcome in test [11] was inactive.

Turning to `CC1(C)S[C@@H]2[C@H](NC(=O)[C@H](N)c3ccccc3)C(=O)N2[C@H]1C(=O)O`, the molecule was called inactive in [1], in [2], in test [3], in [4] and in test [7]. The AC50 in test [5] is 1.61 µM (active); in test [6], 0.0814 µM (active).
